High-throughput results deposited in PubChem BioAssay by National Center for Advancing Translational Sciences (NCATS).
Compounds with a hit are over-represented: about 12% of the library has one in this group of screens.
JMJD2A Tudor: JMJD2A Tudor domain (human) inhibition | O75164 | AlphaScreen JMJD2A-Tudor / H3K4me3 peptide binding | Potency, µM (titrated, usually from 114 µM), most hits filed as inhibitors | actives 4.4% (n = 390,000) | AID 504339; note: nearly all actives have a fitted effect of over 50% in size
HP1b chromo inh: HP1-beta chromodomain-methylated histone interaction inhibition; Potency, µM (series often up to 114 µM), most hits filed as inhibitors; actives 0.56% (n = 390,000); AID 540317; P83916; AlphaScreen HP1-beta / biotin-H3K9me3 peptide binding; note: nearly all actives have a fitted effect of over 70% in size
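HP1-beta protein (50 nM final) preincubated 30 min at room temperature with biotinylated H3(1-18)K9me3 peptide (50 nM) in PBS pH 7.4, 0.01% Tween-20, then compound added for 30 min. AlphaScreen streptavidin donor/nickel chelate acceptor beads (10 ug/mL final), 30 min dark, luminescence read.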
TDP1 inh: inhibitors of human tyrosyl-DNA phosphodiesterase TDP1; Q9NUW8; recombinant TDP1, AlphaScreen DNA substrate cleavage; Potency, µM (top dose mostly 130 µM), most hits filed as inhibitors; actives 0.28% (n = 350,000); note: nearly all actives have a fitted effect of over 40% in size
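Here, a 5' biotin and 3' phosphotyrosine-FITC DNA oligonucleotide reports Tdp1 activity: intact substrate bridges AlphaScreen beads, while cleavage leaves a 3' phosphate and drops signal. All incubations at room temperature.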
BAZ2B inh: BAZ2B (human) inhibition | actives 4.4% (n = 360,000) | Potency, µM (highest dose often 114 µM), most hits filed as inhibitors | Q9UIF8 | AlphaScreen BAZ2B-H3K14Ac peptide displacement; note: nearly all actives have a fitted effect of over 60% in size
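BAZ2B (50 nM) with biotin-H3(5-23)K14Ac peptide (50 nM) in PBS pH 7.4, 0.01% Tween-20, preformed 30 min, then compound 30 min at room temperature; top concentration 110uM. AlphaScreen streptavidin donor/nickel chelate acceptor beads (10 ug/mL final), 20 min dark, signal read.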
G9a inh: G9a (human) methyltransferase inhibition; actives 8.8% (n = 350,000); G9a H3K9 monomethylation, AlphaScreen, 2 h; AID 504332; Q96KQ7; Potency, µM (highest dose often 102 µM), usual class: inhibitors; note: nearly all actives have a fitted effect of over 75% in size
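AlphaScreen detection with an anti-monomethyl H3K9 antibody quantified product after a 2 h room-temperature reaction containing 500 nM biotinylated H3K9 peptide, 20 µM SAM and 20 nM enzyme, which had been preincubated 15 min with compound.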
Sfp inh: blocks B. subtilis Sfp PPTase activity | Q9F4F7 | Biochemical Sfp PPTase activity, qHTS | AID 1490 | actives 3.5% (n = 310,000) | Potency, µM, most hits filed as inhibitors;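 note: the enzyme is Sfp with the accession as filed and its product quenches rhodamine fluorescence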
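Sfp 15 nM + cpd, 15 min RT; start w/ rhodamine-CoA 5 uM, BHQ-2-YbbR 12.5 uM (final); 50 mM Hepes pH 7.6, 10 mM MgCl2, 0.01% NP-40, 0.01% BSA; read 525/598 nm at 0 and 30 min.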
A number is an active result; [ ] = another dose, or the depositor's remark. Calls come from the whole dose curve; as a rule, active = well fitted curve in the direction sought with a large enough effect; inconclusive = small, poorly fitted or top-dose-only effect, or another doubt; inactive = no such curve, though single readings can be large; an effect the other way counts as inactive or inconclusive.

What do the screens show for `Cc1ccc(C)c(NC(=O)N2CCN(C)c3ncccc32)c1`?
JMJD2A Tudor: inactive; HP1b chromo inh: inactive; TDP1 inh: inactive; BAZ2B inh: inactive; G9a inh: inactive

How did COc1ccccc1NS(=O)(=O)c1ccc2oc(N)nc2c1 do in these assays?
JMJD2A Tudor: inactive; HP1b chromo inh: inactive; TDP1 inh: inactive; BAZ2B inh: inactive; G9a inh: 25.1µM; Sfp inh: inconclusive

How did COc1cc2c(cc1OC)C(c1ccc(-c3ccc(Cl)cc3Cl)o1)=NCC2 do in these assays?
JMJD2A Tudor: inactive; HP1b chromo inh: inactive; TDP1 inh: inactive; BAZ2B inh: inconclusive; G9a inh: inconclusive; Sfp inh: 28µM

Results for CC(C)C[C@@H]1NC(=O)[C@H](Cc2ccc(O)cc2)NC(=O)c2cc([N+](=O)[O-])cc(I)c2NCCC[C@@H](C(N)=O)NC1=O ?
JMJD2A Tudor: inactive; HP1b chromo inh: inactive; TDP1 inh: inactive; BAZ2B inh: inconclusive; G9a inh: 71µM; Sfp inh: inactive

How did COc1ccc(-n2c(CCC(=O)O)ccc2-c2ccccc2)c(OC)c1 do in these assays?
JMJD2A Tudor: inconclusive; HP1b chromo inh: inactive; BAZ2B inh: inconclusive; G9a inh: 8.9µM

What do the screens show for `CCN(CC)C(=O)COC(=O)c1cc(-c2ccco2)nc2ccccc12`?
JMJD2A Tudor: 56.2µM; HP1b chromo inh: inconclusive; BAZ2B inh: 22.4µM; G9a inh: 3.98µM; Sfp inh: inactive

How did O=C(O)Cc1ccc(NC(=O)C2CC=CCC2C(=O)O)cc1 (centres undefined) do in these assays?
TDP1 inh: 45µM; BAZ2B inh: 56µM; G9a inh: inconclusive; Sfp inh: inactive

How did CN1CCN(C(c2ccccn2)c2cc(Cl)c3cccnc3c2O)CC1 (centres undefined) do in these assays?
JMJD2A Tudor: 18µM; HP1b chromo inh: 11µM; TDP1 inh: inactive; BAZ2B inh: 11µM; G9a inh: inconclusive; Sfp inh: 32µM

Results for COc1ccccc1N1CCN(Cc2ccc(C(=O)O)cc2)CC1 ?
JMJD2A Tudor: inactive; HP1b chromo inh: inactive; BAZ2B inh: inactive; G9a inh: inactive; Sfp inh: inactive

Results for O=c1cc(-c2ccccc2Cl)oc2c([N+](=O)[O-])ccc(O)c12 ?
TDP1 inh: inactive; G9a inh: inactive; Sfp inh: inactive

How did CC1=NN(c2ccccc2)C(=O)C1(C)C do in these assays?
JMJD2A Tudor: inactive; HP1b chromo inh: inactive; TDP1 inh: inactive; BAZ2B inh: inactive; G9a inh: inactive; Sfp inh: inactive

How did Cc1cc(C)nc(Nc2n[nH]c(COc3ccc4ccccc4c3)n2)n1 do in these assays?
JMJD2A Tudor: inactive; HP1b chromo inh: inactive; TDP1 inh: inactive; BAZ2B inh: inactive; Sfp inh: inactive

What do the screens show for `O=C(NNC(=O)c1cnccn1)c1cccc([N+](=O)[O-])c1`?
JMJD2A Tudor: inactive; HP1b chromo inh: inactive; TDP1 inh: inactive; BAZ2B inh: inactive; G9a inh: 0.562µM; Sfp inh: 2.51µM

How did COc1ccccc1N1CCN(CC(O)COc2cc(C)cc(C)c2)CC1 (centres undefined) do in these assays?
JMJD2A Tudor: 79.4µM; HP1b chromo inh: inactive; BAZ2B inh: inconclusive; G9a inh: inconclusive

Results for O=C1C(NS(=O)(=O)c2ccc(Cl)cc2)=C(N2CCCCC2)C(=O)c2ccccc21 ?
JMJD2A Tudor: 11µM; HP1b chromo inh: inconclusive; TDP1 inh: inactive; BAZ2B inh: 5.6µM; G9a inh: 10µM; Sfp inh: inactive

Results for Cc1cc(C)c(OCC(O)CN2CCN(c3ccccn3)CC2)c(C)c1 (centres undefined) ?
JMJD2A Tudor: inactive; HP1b chromo inh: inactive; TDP1 inh: inactive; BAZ2B inh: 56µM; G9a inh: inconclusive; Sfp inh: inactive

How did CC1CCN(S(=O)(=O)c2cccc(-c3nnc(-c4cccnc4)o3)c2)CC1 do in these assays?
JMJD2A Tudor: 28µM; HP1b chromo inh: inactive; TDP1 inh: inactive; BAZ2B inh: inactive; G9a inh: inactive; Sfp inh: inactive

How did CCn1c(C)nc2cc(C(=O)NNS(=O)(=O)c3c(F)cc(F)c(Cl)c3F)ccc21 do in these assays?
JMJD2A Tudor: 25µM; HP1b chromo inh: inactive; TDP1 inh: inactive; BAZ2B inh: inactive; G9a inh: 40µM; Sfp inh: inactive

How did COC(=O)c1c(-c2cccs2)csc1NC(=O)c1ccc(C(C)C)cc1 do in these assays?
JMJD2A Tudor: inactive; HP1b chromo inh: inactive; TDP1 inh: inconclusive; BAZ2B inh: inactive; G9a inh: 2.8µM

How did Cc1c(CCC(=O)NCCCN2CCCC2=O)c(=O)oc2cc(O)ccc12 do in these assays?
JMJD2A Tudor: inactive; HP1b chromo inh: inactive; BAZ2B inh: inactive; G9a inh: inactive; Sfp inh: inactive

How did CCOc1ccc2[nH]c3c(c2c1)CNCC3 do in these assays?
JMJD2A Tudor: inconclusive; HP1b chromo inh: inactive; BAZ2B inh: inactive; G9a inh: 71µM; Sfp inh: inactive

How did Cc1[nH]n(-c2ccccc2)c(=O)c1C=NCc1ccco1 do in these assays?
TDP1 inh: inactive; BAZ2B inh: inactive; G9a inh: inconclusive; Sfp inh: inactive

What do the screens show for `CN1CCN(c2ncc3nc(-c4cc(F)cc(F)c4)c(=O)n(Cc4cccs4)c3n2)CC1`?
G9a inh: inactive[0.501 µM]; Sfp inh: inactive

Results for CC(NC(=O)c1ccccc1Br)c1nnc(SCC(=O)NC2CCCCC2)n1C (centres undefined) ?
JMJD2A Tudor: inactive; HP1b chromo inh: inactive; TDP1 inh: inactive; BAZ2B inh: inactive; G9a inh: inactive; Sfp inh: inactive

How did CCOc1ccc(CNS(=O)(=O)c2ccc3[nH]c4c(c3c2)CCCC4)cc1OC do in these assays?
JMJD2A Tudor: inconclusive; HP1b chromo inh: inconclusive; TDP1 inh: inactive; BAZ2B inh: 44.7µM; G9a inh: inconclusive

How did Cc1ccc(Cl)cc1NC(=O)C1CCCN1S(=O)(=O)c1ccc(-c2ccc(=O)[nH]n2)s1 (centres undefined) do in these assays?
JMJD2A Tudor: inactive; HP1b chromo inh: inactive; TDP1 inh: inactive; BAZ2B inh: inactive; G9a inh: inactive; Sfp inh: inactive

What do the screens show for `CCN1CCN(CCC(=O)Nc2ccccc2OC)CC1`?
JMJD2A Tudor: inactive; HP1b chromo inh: inactive; TDP1 inh: inactive; BAZ2B inh: inactive; G9a inh: inactive; Sfp inh: inactive

Results for O=C(N/N=C1/SCC(=O)N1Cc1ccco1)c1ccccc1F ?
JMJD2A Tudor: inactive; HP1b chromo inh: inactive; TDP1 inh: inactive; BAZ2B inh: inactive; G9a inh: inactive[0.501 µM]; Sfp inh: inconclusive

What do the screens show for `Cn1nnnc1Sc1ncnc2scc(-c3ccc(C(=O)OC(C)(C)C)cc3)c12`?
JMJD2A Tudor: inactive

What do the screens show for `O=C(CN1C(=O)NC2(CCCC2)C1=O)NNC(=O)c1ccc(Br)cc1`?
JMJD2A Tudor: 3.2µM; HP1b chromo inh: inactive; TDP1 inh: inactive[0.505 µM]; BAZ2B inh: inactive; G9a inh: inactive

Results for Cc1cc(C)cc(-n2cnc3cc(C(=O)O)ccc32)c1 ?
JMJD2A Tudor: inactive; HP1b chromo inh: inactive; TDP1 inh: inactive; BAZ2B inh: inactive; G9a inh: inconclusive; Sfp inh: inactive

Results for Cc1cc2c(s1)c1cnn(Cc3ccc(F)c(Cl)c3)c(=O)c1n2C ?
JMJD2A Tudor: inactive
